The text below walks through data of ChEMBL document CHEMBL3433997, “St. Jude Leishmania screening dataset” (2016).

Holding throughout (type): functional
In experiment [1] the target is Solute carrier family 2, facilitated glucose transporter member 1 (Homo sapiens) (UniProt P11166). The experiment in a line: ST_JUDE_LEISH: Cytotoxicity at 2uM final concentration against transgenic Leishmania Mexicana promastigotes LmGLUT1 that are glucose transport deficient and complemented with the human glucose transporter GLUT1. Activity is measured by DNA content using SYBR green in vitro.

Experiment [2] addresses Hexose transporter 1 (Plasmodium falciparum) (UniProt O97467). The experiment in a line: ST_JUDE_LEISH: Cytotoxicity at 2uM final concentration against transgenic Leishmania Mexicana promastigotes LmPfHT that are glucose transport deficient and complemented with the Plasmodium falciparum hexose transporter. Activity is measured by DNA content using SYBR green in vitro.
Experiment [3] addresses Glucose transporter (Leishmania mexicana) (UniProt O61059). The experiment can be described thus: ST_JUDE_LEISH: Cytotoxicity at 2uM final concentration against transgenic Leishmania Mexicana promastigotes LmGT2 that are glucose transport deficient and complemented with the L. Mexicana glucose transporter 2. Activity is measured by DNA content using SYBR green in vitro.

Chain of Solute carrier family 2, facilitated glucose transporter member 1 (Homo sapiens) (P11166 whole entry): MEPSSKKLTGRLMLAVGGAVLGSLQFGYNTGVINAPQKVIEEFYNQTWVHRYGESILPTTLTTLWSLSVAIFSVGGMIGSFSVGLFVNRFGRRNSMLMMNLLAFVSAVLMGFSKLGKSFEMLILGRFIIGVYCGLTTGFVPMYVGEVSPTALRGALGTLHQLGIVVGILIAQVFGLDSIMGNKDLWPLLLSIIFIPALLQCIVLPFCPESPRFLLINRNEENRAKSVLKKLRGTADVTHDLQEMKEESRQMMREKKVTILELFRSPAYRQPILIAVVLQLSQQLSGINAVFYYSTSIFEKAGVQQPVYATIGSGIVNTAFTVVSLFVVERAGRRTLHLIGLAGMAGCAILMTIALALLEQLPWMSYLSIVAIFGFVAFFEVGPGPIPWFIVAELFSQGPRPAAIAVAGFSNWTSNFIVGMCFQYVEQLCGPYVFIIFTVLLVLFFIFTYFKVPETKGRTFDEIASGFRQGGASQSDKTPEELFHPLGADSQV

With `CCC[C@@H]([C@@H](CC1CCC(C)CC1)C(=O)N[C@@H](CO)C(=O)Nc1nccs1)N(O)C=O` (some centres undefined), the inhibition in experiment [1] turned out to be 1.25%; in experiment [2] it was 2.18%; in experiment [3], 1.54%.
Take `CCN(CC)CCN(Cc1ccc(-c2ccc(Br)cc2)cc1)C(=O)Cn1c(CCc2cccc(F)c2F)nc(=O)c2ccccc21`: the inhibition in experiment [1] was found to be 2.2%; in experiment [2] it was 3.29%; in experiment [3], 6.05%.
Take `O=C(Nc1nc(-c2ccccn2)cc2ccccc12)c1cccc(Cl)c1`: the values for the inhibition in experiment [1], in experiment [2] and in experiment [3] were 10.1%, 9.58% and 8.17%, respectively.
In the case of `C(=Cc1nc2ccccc2s1)c1ccc2c(c1)OCCO2`, the values for the inhibition in experiment [1], in experiment [2] and in experiment [3] were 0.08%, 0.45% and -2.03%, respectively.
As for `Cn1cncc1C(=O)Nc1ccc(-c2ccc(-c3nc4cc(C(F)(F)F)ccc4[nH]3)cc2)cc1`, the results for the inhibition in experiment [1], in experiment [2] and in experiment [3] were 20.8%, 15% and 4.64%, respectively.
Take `CCOc1c(CNCCCNc2cc(O)c3ccccc3n2)cc(Br)cc1OC`: the inhibition in experiment [1] worked out at 7.77%; in experiment [2] it was 4.37%; in experiment [3], 6.38%.
On to `CN(C)CCOc1ccc2nc(-c3cccc(OCc4ccccc4)c3)[nH]c2c1C#N`, for which the inhibition in experiment [1] is 2.41%; in experiment [2] it was 1.25%; in experiment [3], 1.74%.
Turning to `CC(=O)c1c(Cc2ccccc2Cl)c[nH]c1C`, the inhibition in experiment [1] is 4.46%; in experiment [2], 3.16%; in experiment [3], -1.32%.
Regarding `COc1cccc(-n2ncc3c(N/N=C/c4ccc(CN(C)CCN(C)C)cc4)ncnc32)c1`, the inhibition in experiment [1] was 10.7%; in experiment [2] it was 10.3%; in experiment [3] it was 7.16%.
Regarding `O=C(Nc1cccc(CN2CCN(C(=O)c3cccc(Cl)c3)CC2)c1)c1ccco1`, the inhibition in experiment [1] is -4.34%; in experiment [2], 0.58%; in experiment [3], 3.82%.
Take `Cc1cccc2nc(-c3cccc(-c4ccc(NC(=O)Cc5c[nH]cn5)cc4)c3)[nH]c12`: the inhibition was -1.66% in experiment [1], -0.73% in experiment [2] and -0.58% in experiment [3].
As for `COc1cc2nc(N(C)C)nc(Nc3ccc(OCc4ccccc4)cc3)c2cc1OC`, the results for the inhibition in experiment [1], in experiment [2] and in experiment [3] were 0.24%, 1.34% and -0.07%, respectively.
Regarding `CCOc1ccc(NC(=O)c2cccc(CN3CCCN(Cc4cccc(O)c4)CC3)c2)cc1`, the inhibition in experiment [1] was -0.94%; in experiment [2], 0.07%; in experiment [3], 0.81%.
As to `c1ccc(CCNc2ncnc3c2[nH]c2ccccc23)cc1`, the inhibition in experiment [1] was determined as 3.67%; in experiment [2], 11.6%; in experiment [3] it was 3.69%.
Regarding `COc1ccc2nccc([C@@H](O)CN3CCC(NCc4cc5c(F)ccc(F)c5[nH]4)CC3)c2n1`, the inhibition in experiment [1] was 87.9%; in experiment [2], 86.8%; in experiment [3], 87.2%.
In the same order, the values of `O=c1[nH]ccc2nc(N[C@@H]3CCNC3)nc(Nc3cccc(S(=O)(=O)N4CCOCC4)c3)c12` are 2.94%, 3.93% and 0.85%.
Turning to `Cc1cccc2nc(-c3ccc(-c4cccc(CNC5CCN(C)CC5)c4)s3)[nH]c12`, the figures for the inhibition in experiment [1], in experiment [2] and in experiment [3] were -2.43%, 2.74% and -0.61%, respectively.
Regarding `N=C(N)NN=CC(=O)Nc1ccc(Cl)cc1`, the inhibition worked out at 7.68% in experiment [1], 11.3% in experiment [2] and 8.24% in experiment [3].
